About 25,000 (6.9%) of roughly 360,000 compounds were called active. A call without a number means that no potency is given here. Another 9% or so got no clear call; they are omitted. Calls follow the shape of the dose curve; as a rule, active = well fitted inhibition curve with a large enough effect; inconclusive = small, poorly fitted or top-dose-only effect; inactive = flat fitted curve, though single readings scatter. Only a selection was taken, and actives are over-represented in it overall.
Potency is read from the fitted curve at half-maximal effect.

For the assay, the target named is Luciferin 4-monooxygenase (Photinus pyralis) (UniProt P08659). The assay can be described thus: qHTS profiling assay for firefly luciferase inhibitor/activator using purifed enzyme and Km concentrations of substrates (counterscreen for miR-21 project). Also: nearly all actives have a fitted effect of over 55% in size. As to conditions: purified FLuc, luminescence inhibition; series mostly up to 57.5 µM. The method, boiled down: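 Purified P. pyralis luciferase (10nM final) with 10uM D-luciferin and 10uM ATP (Km levels) in 50mM Tris acetate pH 7.5, 10mM Mg acetate, 0.01% Tween-20, 0.05% BSA; qHTS 6-point titration, ~60 µM downward; luminescence read.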
Sequence of Luciferin 4-monooxygenase (Photinus pyralis) (P08659 whole entry, looked up): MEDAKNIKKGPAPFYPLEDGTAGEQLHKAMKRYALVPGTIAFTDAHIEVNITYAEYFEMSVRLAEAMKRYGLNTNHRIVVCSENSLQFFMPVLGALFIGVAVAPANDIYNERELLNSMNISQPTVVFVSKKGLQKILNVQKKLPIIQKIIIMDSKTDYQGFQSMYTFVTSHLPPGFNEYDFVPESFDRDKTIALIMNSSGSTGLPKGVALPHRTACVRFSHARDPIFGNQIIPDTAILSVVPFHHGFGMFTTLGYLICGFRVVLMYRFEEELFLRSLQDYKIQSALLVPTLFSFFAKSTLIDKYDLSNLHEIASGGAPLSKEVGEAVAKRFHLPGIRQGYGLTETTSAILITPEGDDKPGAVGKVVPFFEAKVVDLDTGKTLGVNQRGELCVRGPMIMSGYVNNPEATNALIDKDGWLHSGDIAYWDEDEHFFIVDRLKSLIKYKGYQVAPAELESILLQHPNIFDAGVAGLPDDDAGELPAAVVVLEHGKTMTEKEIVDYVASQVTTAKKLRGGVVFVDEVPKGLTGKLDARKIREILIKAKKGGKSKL
A general note: qHTS replaces the single test concentration by a dilution series.
Turning to `Cc1cc(NC(=O)COc2ccc(Cl)cc2Cl)n(CCC#N)n1`, the Potency was 19 µM (active).

On to `OCc1cnc(SCc2ccc(F)cc2)n1Cc1ccc(F)cc1`, for which the Potency entry is “inactive”.

As to `Cc1cccc(C)c1NC(=O)COC(=O)c1ccccc1O`, the Potency result was “inactive”.

Turning to `COc1ccc(N(CC(=O)NC(C)(C)C)C(=O)c2ccco2)cc1`, the Potency result is “inactive”.

For the molecule `O=C1c2ccccc2C(=O)N1CCOc1ccc(F)cc1`, the Potency is 13.5 µM (active).

For the molecule `O=S(=O)(c1ccc(Cl)cc1)c1nnn2c1nc(NC1CCCC1)c1sccc12`, the Potency entry is “inactive”.

For `COc1ccc(Cn2ccnc2SCC(=O)Nc2ccc3c(c2)OCO3)cc1`, the Potency entry is “inactive”.

With `O=C(OCC(=O)N1CCN(C(=O)c2ccco2)CC1)c1ccc(Cl)c(Cl)c1`, the Potency entry is “inactive”.

Regarding `COc1ccccc1CNC(=O)CCCCn1c(=O)c2ccccc2n(CC(=O)Nc2cc(Cl)ccc2C)c1=O`, the Potency result is “inactive”.

`CC(=O)c1cc(-c2ccccc2)n(CC(=O)NC2CCCCC2)c1C`: the Potency entry was “inactive”.

`COc1ccc(C(=O)OCC(=O)c2ccc(Cl)s2)c(OC)c1OC`: the Potency is 21.3 µM (active).

For the molecule `FC(F)(F)c1cc(Nc2nc3ccccc3c3nncn23)ccc1Cl`, the Potency result was “inactive”.

Take `CC(=O)c1nn(-c2cccc(Br)c2)cc1C(=O)c1cccc2ccccc12`: the Potency entry was “inactive”.

For the molecule `O=C(Nc1nnc(C2CC2)s1)c1ccccn1`, the Potency was 10.7 µM (active).

Turning to `O=C(O)c1cccc(NC(=S)N/N=C/c2c[nH]c3ccccc23)c1`, the Potency was 0.757 µM (active).

For the molecule `COC(=O)[C@@H]1C[C@H]2CC[C@H](O)C[C@H]2N1Cc1ccc(N2CCN(C)CC2)cc1`, the Potency result was “inactive”.

Regarding `Cc1cc(C)c(NC(=O)Cn2c(SCC(=O)NCc3ccccc3)nc3ccccc32)c(C)c1`, the Potency result is “inactive”.

In the case of `COc1ccc(NS(=O)(=O)c2cccc(C(=O)NCCc3ccc(S(N)(=O)=O)cc3)c2)cc1`, the Potency result was “inactive”.

Turning to `CCOc1ccc(NC(=O)c2c(NC(=O)Cc3ccccc3)sc3c2CCC(C)C3)cc1` (stereo unspecified), the Potency result was “inactive”.

Take `COc1ccc(OC)c(/C=N/NC(=O)c2ccc[n+](CC(=O)c3ccccc3)c2)c1`: the Potency entry is “inactive”.

In the case of `CCN(C(=O)Cn1c(=O)nc(-c2ccccc2)c2cc(Cl)ccc21)c1cccc(C)c1`, the Potency result was “inactive”.

For the molecule `O=S(=O)(NCC(c1ccccc1)N1CCc2ccccc21)c1ccccc1` (stereo unspecified), the Potency result is “inactive”.

Take `Cc1ccc(NC(=O)CN2c3ccccc3S(=O)(=O)c3ccccc32)cc1F`: the Potency result was “inactive”.

With `CN1CCC(=NNC(=O)c2ccc(N(Cc3ccc(Cl)cc3)S(C)(=O)=O)cc2)CC1`, the Potency result was “inactive”.

Take `Cc1oc2ncnc(N3CCOCC3)c2c1C(=O)NCCc1ccccc1`: the Potency entry is “inactive”.

As for `Cc1cccc(NC(=O)COc2ccccc2C)n1`, the Potency was 13.5 µM (active).

Regarding `Cc1ccc(NC(=O)CNCc2ccccn2)cc1S(=O)(=O)N(C)C`, the Potency result was “inactive”.

Consider `O=C(C1CCC1)N1CCN(S(=O)(=O)c2ccc([N+](=O)[O-])cc2)CC1`, for which the Potency result was “inactive”.

On to `CCOC(=O)c1ccc(NC(=O)C2CC(=O)N(c3ccc(C(C)C)cc3)C2)cc1` (stereo unspecified), for which the Potency result is “inactive”.

For `CN(C)c1nc(=Nc2cccc(Cl)c2)ss1`, the Potency is 3.38 µM (active).

With `O=C(CSc1nc(-c2cccc(F)c2)[nH]c1-c1ccccc1)Nc1ccc2c(c1)OCO2`, the Potency result is “inactive”.

Turning to `O=C(COC(=O)c1ccco1)NCc1ccc(Cl)cc1`, the Potency entry was “inactive”.

On to `CCCC(=O)Nc1nc2ccc(NC(=O)c3c(F)c(F)c(OC)c(F)c3F)cc2s1`, for which the Potency entry was “inactive”.

`COc1ccc(CNC(=O)CN(Cc2ccccc2Cl)C(=O)c2csnn2)cc1`: the Potency result was “inactive”.

For `COc1ccc(S(=O)(=O)NC(C)C(=O)N2CCCCCC2)cc1` (stereo unspecified), the Potency result was “inactive”.

On to `CC(=O)Nc1ccc(S(=O)(=O)N2CCN(S(=O)(=O)c3cccs3)CC2)cc1`, for which the Potency result was “inactive”.

Regarding `Cc1ccccc1CNC(=O)c1cccc(NC(=O)c2nsc3ccccc23)c1`, the Potency was 5.36 µM (active).

Consider `Cc1c(O)c(C)c2c(c1O)C(=O)C[C@@H](c1ccccc1)O2`, for which the Potency result is “inactive”.

As to `CCCc1nc2c(c(=O)c3ccccc3n2C)c(=O)n1C1CCCCCC1`, the Potency entry was “inactive”.

On to `COc1cccc(NC(=O)N2CCCC2C(=O)NC2CCCCC2)c1` (stereo unspecified), for which the Potency entry is “inactive”.

For the molecule `O=C(c1cc(COc2ccc(F)cc2F)on1)N1CCOCC1`, the Potency is 16.9 µM (active).

`O=C(CSc1nnnn1C1CCCC1)N1CCCCC1`: the Potency is 19 µM (active).

On to `Cc1cc(Nc2ccccc2)n(CCC#N)n1`, for which the Potency entry was “inactive”.

With `COC(=O)CNS(=O)(=O)c1ccc(OC)cc1`, the Potency result was “inactive”.

For `CN(C)CCCN(C(=O)c1ccc(S(=O)(=O)N2CCCCCC2)cc1)c1nc2ccc(Br)cc2s1`, the Potency entry was “inactive”.

`CCOc1ccc(S(=O)(=O)Nc2nccs2)cc1`: the Potency entry was “inactive”.

Turning to `Cc1cccc(-n2c(=O)c3c(c4cc(C)ccc4n3C)n(CC(=O)Nc3ccccc3Cl)c2=O)c1`, the Potency entry is “inactive”.

For `CCN(CC)CCCSc1nc2ccccc2s1`, the Potency entry was “inactive”.

As to `Cc1ccc(CNC(=O)CCc2c(C)nc3c(c(C)nn3-c3ccccc3)c2C)cc1`, the Potency entry was “inactive”.

As for `Cc1cc(C)cc(NC(=O)Cc2csc(C)n2)c1`, the Potency result was “inactive”.

As for `O=C(Cc1nc2ccccc2[nH]c1=O)c1ccc(Cl)cc1`, the Potency was 0.757 µM (active).

`CCOC(=O)c1cccc(NS(=O)(=O)c2cc(-c3cnc(C)o3)ccc2OC)c1`: the Potency result was “inactive”.

With `COC(=O)Cc1ccc(OCC(=O)NC2CCCC2)cc1`, the Potency result is “inactive”.

In the case of `O=C(c1cc(COc2cccc(C(F)(F)F)c2)on1)N1CCSCC1`, the Potency result was “inactive”.

Take `Cc1ccc(C(=O)Nc2c(C#N)c(C)c(C)n2Cc2ccccc2)cc1`: the Potency result is “inactive”.

As to `Cc1cc(C)cc(NC(=O)NC2CCN(CC(=O)Nc3cccc(Cl)c3C)CC2)c1`, the Potency entry is “inactive”.

With `Cc1ccc(CNC(=O)CCNS(=O)(=O)c2ccc3c(c2)oc(=O)n3C)cc1`, the Potency result is “inactive”.

As to `COc1cc(C(=O)NCC(c2ccco2)N2CCCC2)ccc1OCc1ccccc1` (stereo unspecified), the Potency entry was “inactive”.

As to `CC1=NNC(=O)C1CCC(=O)N/N=C\c1cccc(Cl)c1` (stereo unspecified), the Potency result was “inactive”.

In the case of `COc1ccccc1Cc1nc2ccccc2nc1SCC(=O)N1CCCc2ccccc21`, the Potency result was “inactive”.

As to `CCc1ccc(NC(=O)CSc2nc3c([nH]c4ccccc43)c(=O)n2-c2cccc(OC)c2)cc1`, the Potency entry was “inactive”.

On to `CN(C)/N=C/c1cn(-c2ccccc2)nc1-c1cccnc1`, for which the Potency entry was “inactive”.

As for `CCNc1nc(SCCOc2ccccc2)nc(N(C)C)n1`, the Potency result is “inactive”.

For `CC(=O)Nc1ccc(/C=N/NC(=O)c2cccs2)cc1`, the Potency is 12 µM (active).

As for `CCCCN(C(=O)c1ccc2ccccc2c1)c1c(N)n(CCCC)c(=O)[nH]c1=O`, the Potency entry is “inactive”.

Take `N#Cc1ccc(OCC(=O)NC(=O)NC2CCS(=O)(=O)C2)cc1` (stereo unspecified): the Potency result was “inactive”.

For `CC(=O)Nc1cc(C(=O)NCc2ccc(F)cc2Cl)ccc1Sc1ccc(Cl)cc1`, the Potency entry is “inactive”.

With `Cc1cccc(-n2c(C)cc(/C=N\NC(=O)c3cccs3)c2C)c1`, the Potency is 1.2 µM (active).

Consider `Clc1ccc(-n2nnnc2-c2cnc(-c3ccccn3)nc2-c2cccs2)cc1`, for which the Potency entry is “inactive”.

Regarding `COc1cc(OC)c(NC(=O)c2cnc(N3CCCC3)nc2C)cc1Cl`, the Potency result is “inactive”.

For `CC(=O)c1c(C)[nH]c(C(=O)OCC(=O)Nc2c(C)cccc2C)c1C`, the Potency entry was “inactive”.

For `COc1ccc(CC(=O)Nc2nc(-c3ccc(F)c(F)c3)cs2)cc1OC`, the Potency entry is “inactive”.

For the molecule `Cc1ccc(-n2c(SCC(=O)c3ccccc3)nc3c([nH]c4ccccc43)c2=O)cc1`, the Potency entry was “inactive”.

`CCOC(=O)CNC(=O)CSc1nc2cccnc2n1CC`: the Potency result was “inactive”.

Consider `CC(C)CNC(=O)/C=C/C(=O)O`, for which the Potency result was “inactive”.

As for `Cc1c(NC(=O)C(C)(C)C)cccc1-c1nc2ccccc2s1`, the Potency is 4.78 µM (active).

In the case of `Fc1ccc(CSc2nc(NCc3ccccc3)c3ccccc3n2)cc1`, the Potency result is “inactive”.

Turning to `COc1ccc(NC(=O)CSc2nc(NS(=O)(=O)c3ccc(C)cc3)cc(=O)[nH]2)cc1`, the Potency entry was “inactive”.

With `Cc1nnc(SCc2ccc(C(=O)c3ccc(Cl)cc3)o2)n1-c1ccccc1`, the Potency is 15.1 µM (active).

Regarding `CCOc1ccc(-c2cc3c(=O)n(CC(=O)NCc4ccc(OC)cc4)ccn3n2)cc1`, the Potency result is “inactive”.

Regarding `O=c1c2ccccc2ncn1/N=C/c1ccccc1`, the Potency is 1.69 µM (active).

For `COCCCN(C(=S)Nc1c(C)cc(C)cc1C)C(C)c1ccncc1` (stereo unspecified), the Potency result was “inactive”.

As for `COc1ccc2c(CNCCc3ccccc3C)c(C(=O)O)n(Cc3ccccc3C)c2c1`, the Potency result was “inactive”.

With `CC(C)Cn1c(-c2ccc(S(=O)(=O)N3CCOCC3)cc2)csc1=Nc1cc(Cl)ccc1Cl`, the Potency result is “inactive”.

As to `O=C1/C(=C/c2cccs2)SC(=S)N1C1CCS(=O)(=O)C1` (stereo unspecified), the Potency result was “inactive”.

With `CCOC(=O)Cc1csc(NC(=O)Nc2ccccc2)n1`, the Potency is 12 µM (active).

On to `Cc1nc2nc(SCC(=O)NC3CCC(C)CC3)nn2c(C)c1Cc1ccccc1Cl` (stereo unspecified), for which the Potency result was “inactive”.

On to `Cn1c(=O)c(C(=O)Nc2ncccn2)c(O)c2ccccc21`, for which the Potency was 21.3 µM (active).

As for `COc1ccc(CCNC(=O)c2ccc(-n3c(C)cc4c3CCCC4)cc2)cc1OC`, the Potency entry was “inactive”.

On to `CCOC(=O)c1c(NC(=O)CNC2CCCc3ccccc32)sc(C(N)=O)c1C` (stereo unspecified), for which the Potency result was “inactive”.

Take `O=C(O/N=C(/c1ccccc1)c1ccncc1)c1ccccc1[N+](=O)[O-]`: the Potency result was “inactive”.

As to `COc1ccc(C(=O)Cc2cnn(-c3ccccc3)c2)c(O)c1`, the Potency is 3.38 µM (active).

Take `CCCCn1c(N)c(N(CCC(C)C)C(=O)COC(=O)c2ccc(CC)cc2)c(=O)[nH]c1=O`: the Potency entry is “inactive”.

Take `CCOc1cccc(/C=C/c2ccc3ccccc3n2)c1OC(C)=O`: the Potency is 7.57 µM (active).

As to `CC1CCCCN1CC(=O)N1CCCc2c1c(=O)oc1ccc(OCc3ccccc3)cc21` (stereo unspecified), the Potency result was “inactive”.

For `COc1cc(/C=N/NC(=O)CCc2n[nH]c(=O)[nH]c2=O)ccc1O`, the Potency result is “inactive”.

As to `Cc1nc2cc(NC(=O)Nc3cccc(F)c3)ccc2n1C`, the Potency is 0.757 µM (active).

For the molecule `O=C(CCCN1C(=O)c2ccccc2C1=O)Oc1ccc(Cl)cc1`, the Potency entry was “inactive”.

Consider `Cc1ccccc1N1CC(C(=O)Nc2nnc(SCCC3OCCO3)s2)CC1=O` (stereo unspecified), for which the Potency entry was “inactive”.

As to `Cc1ccc(Cl)cc1N1CCN(S(=O)(=O)c2cc3[nH]c(=O)c(=O)[nH]c3cc2C)CC1`, the Potency result is “inactive”.

With `COc1ccccc1CNC(=O)C1CCN(S(C)(=O)=O)CC1`, the Potency entry was “inactive”.

As for `CCOC(=O)C1CCN(c2ccc(C(=O)O)cc2[N+](=O)[O-])CC1`, the Potency result is “inactive”.

Take `COc1ccc(CNC(=O)COC(=O)c2ccc(C)c(S(=O)(=O)N3CCOCC3)c2)cc1OC`: the Potency entry is “inactive”.

Regarding `Cc1ccc(N2CC(c3nnc(Cc4ccccc4Cl)o3)CC2=O)cc1` (stereo unspecified), the Potency entry is “inactive”.

In the case of `S=C(Nc1ccc(Br)cc1Cl)NC1CCN(Cc2ccccc2)CC1`, the Potency entry is “inactive”.

`Cc1ccnc(NC(=O)c2ccc(NC(=O)c3ccco3)cc2)c1`: the Potency is 10.7 µM (active).
